Test results from PubChem BioAssay (NCATS).
Results filed as inconclusive are left out. Entries that show only a call come without a potency. Unmarked numbers belong to inactive results. Active and inactive are the calls of the source. Calls follow the shape of the dose curve; as a rule, active = well fitted activation curve with a large enough effect; inconclusive = small, poorly fitted or top-dose-only effect; inactive = no such curve, though single readings can be large or run the other way. Numbered stars: 1 amine (or outer) side, 2 acyl side, 3 side chain; on linkers, the order of the positions; unused ones are H or OH. Square brackets hold non-standard residues; d marks the D form. Peptide text beside a SMILES is read from it. X1 = CCCCCCCCCC(=O)[C@H](C(=O)[*:2])[C@@H]1CNC(=O)[C@@H](N[*:1])CS1

test: Redox Reaction Profiling qHTS: Assay Interference Panel against the NCATS CANVASS Library (AID 1347401); conditions: resazurin-DTT redox cycling, fluorescence, 15 min; series mostly up to 57.1 µM
Text: Natural products and their derivatives continue to be wellsprings of nascent therapeutic potential. However, many laboratories have limited resources for biological evaluation, leaving their previously isolated or synthesized compounds largely or completely untested. To address this issue, the Canvass library of natural products was assembled (https://tripod.nih.gov/canvass), in collaboration with academic and industry researchers, for quantitative high-throughput screening (qHTS) across a diverse set of cell-based and biochemical assays. The pure (>85% purity by liquid chromatography/mass spectrometry [LC/MS]) Canvass library of 346 natural products were submitted by 45 academic laboratories and companies around the world. We collected pure natural products to circumvent deconvolution and structure elucidation due to time and resource limitations. The library was formatted into 1536-well plates and evaluated in 50 qHTS (in an 11-pnt concentration series) bioassays with broad scope of disease-relevant mechanisms. The resulting data set from 50 different assays was then systematically analyzed to identify overall trends and specific natural products with interesting biological activities. Reported herein are the results of each individual qHTS and their corresponding assay protocol. This profiling assay measures the resazurin-to-resorufin redox reaction in the presence of DTT and compound, and serves as a useful surrogate assay for measuring potential compound redox liability National Center for Advancing Translational Sciences (NCATS), Rockville, MD National Institute of Health (NIH), Bethesda, Maryland
Redox Profiling assay protocol: 1. In a black-solid bottom, medium binding, 1536-well plates (Greiner 789176), 4 uL of [1x] 5uM Resazurin + 200 uM DTT + buffer (50 mM HEPES pH 7.3 + 50 mM NaCl) was dispensed (into columns 1 - 48, rows 1 - 32) using a BioRAPTR FRD dispenser (Beckman Coulter). 2. 23 nL of compounds were pin transferred into the assay plates (columns 5 - 48) using the Kalypsis pin tool (Wako USA) equipped with a 1536-well pin heads. This yields a final concentration range of 0.002 - 127 uM. Control compound Chloranil (NCGC00091254-06) was also pinned (23 nL) into column 2, rows 1 - 32 (working concentration 10 mM, 1:2 dilution; 16 points titrations; n = 2). The final concentration range for the Chloranil was 0.002 to 57.2 uM. For 100% activation control, a single dose of 23 nL Chloranil (350 uM working concentration) was pinned to columns 3 and 4, rows 1-32 for a final concentration of 2 uM. 3. The assay plates were centrifuged for 15 seconds at 1000 rpm. 4. An initial fluorescence readout was obtained using the ViewLux plate reader (PerkinElmer) using a 525 nm excitation and a 598 nm emission filters. 5. The assay plates were incubated for 15 minutes in the dark. 6. After incubation, the final fluorescence readout was obtained using the ViewLux plate reader (PerkinElmer) using a 525 nm excitation and a 598 nm emission filters.
Potency is read from the fitted curve at half-maximal effect.

| Compound | Potency | activation (redox signal) |
| --- | --- | --- |
| C[C@@]12C[C@@H](C[C@H]3C(=O)O[C@@H](c4ccoc4)[C@H](OC(=O)c4ccccc4)[C@@H]31)OC2=O | inactive | – |
| CC1=CC2=C[C@H](C)C[C@@]23OC(=C(C)C3=O)CC(C)(C)/C=C/C1=O | inactive | – |
| CC12C[C@]3(O)O[C@@H](O1)[C@]1(COC(=O)c4ccccc4)[C@@H]3CC21OC1OC(CO)C(O)C(O)C1O (stereo not given in full) | inactive | – |
| C[C@H]1C[C@@H]([C@@H]2CC[C@]34O[C@H](CC[C@@]35C[C@H](C)C(=O)O5)CN24)OC1=O | inactive | – |
| CCCCCCCCCC(=O)[C@@H]1C(=O)N[C@@H](CC(C)C)C(=O)N[C@H](C)C(=O)N2CCC[C@H]2C(=O)N[C@@H](C(C)C)C(=O)N[C@H]2CS[C@H]1CNC2=O (cyclo(L[dA]PV[X1])) | inactive | – |
| O=Cc1ccc2n1C[C@@]1(C[C@H](O)[C@H](O)CO1)OC2 | inactive | – |
| Oc1ccc([C@H]2Oc3ccc(/C=C/c4cc(O)cc(O)c4)cc3C2c2cc(O)cc(O)c2)cc1 (stereo not given in full) | inactive | – |
| COc1ccc(/C=C2\COc3cc(O)ccc3C2=O)cc1 | inactive | – |
| CO[C@@H]1C[C@@H](C[C@H]2CC[C@H](C)[C@H]([C@@H](C)C(=O)O)O2)O[C@]2(O[C@](C)([C@H]3CC[C@@](C)([C@@H]4O[C@@H]([C@H]5O[C@](C)(O)[C@H](C)C[C@@H]5C)C[C@@H]4C)O3)C[C@H]2C)[C@@H]1C | inactive | – |
| CN1C(=O)[C@]23SS[C@@]1(C)C(=O)N2[C@H]1Nc2ccccc2[C@]1(c1c[nH]c2ccccc12)[C@@H]3O | 24.1 µM (active) | – |
| COc1c(O)cc2oc(-c3ccccc3)cc(=O)c2c1O | inactive | – |
| C=C[C@]1(C)CC[C@@H]([C@H](C)C(=O)/C=C/C(C)C)O1 | inactive | – |
| CC(=O)NC[C@@H]1O[C@H](CC/C=C(C)/C(C)=C/C=O)[C@H](C)C[C@H]1O | inactive | – |
| C=CC(=C)CC[C@]1(C)[C@H]2C[C@H](OC(=O)C(C)CC)C=C3[C@H](OC(C)=O)O[C@H](OC(C)=O)[C@@]32[C@H](OC)C[C@@H]1C (stereo not given in full) | inactive | – |
| O=c1cc(-c2ccc(O)c(O[C@@H]3O[C@H](CO)[C@@H](O)[C@H](O)[C@H]3O)c2)oc2cc(O[C@@H]3O[C@H](CO)[C@@H](O)[C@H](O)[C@H]3O)cc(O)c12 | inactive | – |
| C=C[C@@]1(C)CC[C@@H]([C@H](C)C(=O)/C=C/C(C)C)O1 | inactive | – |
| CC(=O)[C@@H]1[C@@H](O)C[C@H]2[C@]3(C)CC[C@H]4C(C)(C)CCC[C@]4(CO)[C@H]3C[C@H]3OC(=O)[C@@H]1[C@@]32C | inactive | – |
| C[C@@H]1C[C@H]2C[C@]3(CCCCN3C)[C@@H]3C[C@H]2[C@H](C1)N(C)C3 | inactive | – |
| C=C1/C=C\C(CCC)=C\c2csc(n2)C(C)NC(=O)C[C@@]2(CC(=O)O)CCC(=C)[C@H](C1)S2 (stereo not given in full) | inactive | – |
| CC1C(=O)C23CCC1C[C@@]21O[C@H]2C(C)(C)C=CC(=O)[C@@]23COC1=O (stereo not given in full) | inactive | – |

| Compound | Potency | activation (redox signal) |
| --- | --- | --- |
| O=C(O)[C@@]12CO[C@@]3(O)C4CCN(CC[C@H]31)[C@H]4c1c2[nH]c2ccccc12 | inactive | – |
| C/C=C/C(=O)[C@@H](C)C1=CC(=O)C2=C(O[C@@]34CC[C@H](O)C(C)(C)[C@@H]3CC[C@H](C)[C@@]4(C)C2)C1=O | inactive | – |
| COc1cc(/C=C/C(=O)O)ccc1O | inactive | – |
| CC(C)=CCC/C(C)=C/Cc1c(O)c(CC=C(C)C)c(O)c2c(=O)c3cc(O)ccc3oc12 | inactive | – |
| CCCCCCCCC[C@@H]1C[C@@H]2CC[C@H]3[C@@H](C(=O)OCCCCN=C(N)N)[C@@H](C)N=C(N1)N23 | inactive | – |
| C/C=C1/CC[C@@H]2c3[nH]c4ccccc4c3CCN2C1 | inactive | – |
| COC1C(O)C(OC(N)=O)C(Oc2ccc3c(O)c(NC(=O)c4ccc(O)c(CC=C(C)C)c4)c(=O)oc3c2C)OC1(C)C (stereo not given) | inactive | – |
| CC1(C)CC[C@]2(C(=O)O)CC[C@]3(C)C(=CC[C@@H]4[C@@]5(C)C[C@@H](O)[C@H](O)C(C)(C)[C@@H]5CC[C@]43C)[C@@H]2C1 | inactive | – |
| C=C1C(=O)O[C@H]2C[C@H](C)[C@@H]3CC(=O)C(C)=C3[C@H](O)[C@H]12 | inactive | – |
| C=C1[C@H]2CC[C@@]3(C=CC(=O)[C@@](C)(CCC(=O)Nc4c(O)ccc(C(=O)O)c4O)C3C2)[C@H]1O (stereo not given in full) | inactive | – |
| O=C(O)[C@@]12COC3(O)C1CCN1CC[C@H]3[C@@H]1c1c2[nH]c2ccccc12 | 21.5 µM (active) | – |
| C=C1C[C@@]23C=CC(=O)[C@@](C)(CCC(=O)Nc4c(O)ccc(C(=O)O)c4O)C2C[C@@H]1CC3 (stereo not given in full) | inactive | – |
| CCC1=C2CCCN3C(=O)O[C@H]([C@H]1OC(C)=O)[C@H]23 | inactive | – |
| O=C1CC(c2cc(O)cc(O)c2)Oc2cc(O)ccc21 (stereo not given) | inactive | – |
| CO[C@@H]1[C@H](O)[C@@H](C)O[C@@H](OC[C@H]2/C=C/C=C/C(=O)C(C)C[C@H](C)C(O[C@@H]3O[C@H](C)CC4(OC(=O)O[C@@H]4C)C3O)[C@@H](C)/C=C/C(=O)OC2C)[C@@H]1OC (stereo not given in full) | inactive | – |
| C=C[C@]1(C)CC[C@@H]([C@H](C)C(=O)OCC)O1 | inactive | – |
| O=C(O)CC1OC(=O)c2c(O)cccc21 (stereo not given) | inactive | – |
| CN1CCc2cc3c(c4c2[C@H]1[C@@H](O)c1ccccc1-4)OCO3 | 7.64 µM (active) | – |
| C=C(C)[C@@H]1CC[C@]2(C)CC[C@]3(C)[C@H](CC[C@@H]4[C@@]5(C)CC[C@H](O)C(C)(C)[C@@H]5CC[C@]43C)[C@@H]12 | inactive | – |
| COc1ccc([C@@H]2c3cc(OC)c(OC)cc3C(=O)[C@H](C)C2C)cc1OC (stereo not given in full) | – | -5.6% [at 11.4 µM] |
